Measured values published in article PMC7862700, “An all-to-all approach to the identification of sequence-specific readers for epigenetic DNA modifications on cytosine”.

What was measured:
Test in all cases: DAPPL (digital affinity profiling via proximity ligation, sequencing); 10 mM Tris-HCl pH 7.5, 50 mM NaCl, 1 mM DTT, 4% glycerol, room temperature, 30 min; GST-TFs on glutathione beads, 16-mer random dsDNA library, 0.1% formaldehyde crosslink after washing; high values mean tight binding
[1] = biological target: T1, FLI1 (Homo sapiens, UniProt Q01543 1-452); conditions: protein: recombinant; tags: N-terminal GST; dsDNA, one strand shown
T1 sequence: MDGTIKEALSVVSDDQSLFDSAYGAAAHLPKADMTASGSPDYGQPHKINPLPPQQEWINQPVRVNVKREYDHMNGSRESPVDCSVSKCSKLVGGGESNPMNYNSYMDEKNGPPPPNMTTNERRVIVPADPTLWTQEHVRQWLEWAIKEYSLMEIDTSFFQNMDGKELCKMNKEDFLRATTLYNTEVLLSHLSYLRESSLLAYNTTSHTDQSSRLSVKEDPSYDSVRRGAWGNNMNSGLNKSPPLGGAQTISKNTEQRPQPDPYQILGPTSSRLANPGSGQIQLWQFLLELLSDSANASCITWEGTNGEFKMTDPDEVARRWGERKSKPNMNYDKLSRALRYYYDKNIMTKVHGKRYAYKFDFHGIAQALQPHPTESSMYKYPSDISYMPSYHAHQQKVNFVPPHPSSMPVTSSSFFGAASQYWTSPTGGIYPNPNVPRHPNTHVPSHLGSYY
Procedure, shortened: (§1)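 After expression in yeast as GST fusions, human transcription factors were bound to glutathione beads, DNA-barcoded and mixed with a tag-only sample. The pools were incubated with 200 nmole of a 16-mer random double-stranded DNA library in Tris/NaCl/DTT/glycerol buffer (30 min, room temperature), washed and crosslinked with 0.1% formaldehyde. Proximity ligation with BsaI/T4 ligase ran for 1 h at 37 °C, before PCR amplification and sequencing on an Illumina NextSeq500. Binding signal is a hexamer's read frequency for a factor divided by its frequency for the tag-only sample.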

[2] = biological target: T2, ELK1 (Homo sapiens, UniProt P19419 1-428); conditions: protein: recombinant; tags: N-terminal GST; dsDNA, one strand shown
T2 sequence: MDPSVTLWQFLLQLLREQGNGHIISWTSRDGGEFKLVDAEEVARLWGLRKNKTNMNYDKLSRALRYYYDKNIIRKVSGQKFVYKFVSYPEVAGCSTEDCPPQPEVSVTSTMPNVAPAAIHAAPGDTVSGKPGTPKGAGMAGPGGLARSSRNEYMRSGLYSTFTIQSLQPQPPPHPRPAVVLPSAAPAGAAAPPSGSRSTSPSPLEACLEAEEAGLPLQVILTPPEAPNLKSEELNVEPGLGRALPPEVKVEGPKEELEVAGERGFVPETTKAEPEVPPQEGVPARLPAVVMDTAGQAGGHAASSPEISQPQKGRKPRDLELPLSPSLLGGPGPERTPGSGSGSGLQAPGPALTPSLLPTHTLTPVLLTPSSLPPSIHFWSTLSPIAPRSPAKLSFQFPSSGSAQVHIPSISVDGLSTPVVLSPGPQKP
Procedure, shortened: as §1

[3] = biological target: T3, GABPA (Homo sapiens, UniProt Q06546 1-454); conditions: protein: recombinant; tags: N-terminal GST; dsDNA, one strand shown
T3 sequence: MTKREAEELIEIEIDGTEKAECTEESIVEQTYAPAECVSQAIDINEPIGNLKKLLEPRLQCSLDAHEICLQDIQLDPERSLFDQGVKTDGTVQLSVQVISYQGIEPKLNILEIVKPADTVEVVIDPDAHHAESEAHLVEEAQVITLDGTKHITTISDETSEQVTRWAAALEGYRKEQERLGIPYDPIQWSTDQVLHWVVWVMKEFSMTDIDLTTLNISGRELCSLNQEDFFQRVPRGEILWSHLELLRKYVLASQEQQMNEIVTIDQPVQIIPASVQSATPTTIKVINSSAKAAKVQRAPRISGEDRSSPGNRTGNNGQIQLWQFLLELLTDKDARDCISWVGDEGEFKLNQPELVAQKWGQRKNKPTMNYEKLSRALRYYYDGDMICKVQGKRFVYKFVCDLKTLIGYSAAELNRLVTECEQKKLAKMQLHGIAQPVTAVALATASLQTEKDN
Procedure, shortened: as §1

[4] = biological target: T4, ERG (Homo sapiens, UniProt P11308 1-479); conditions: protein: recombinant; tags: N-terminal GST; dsDNA, one strand shown
T4 sequence: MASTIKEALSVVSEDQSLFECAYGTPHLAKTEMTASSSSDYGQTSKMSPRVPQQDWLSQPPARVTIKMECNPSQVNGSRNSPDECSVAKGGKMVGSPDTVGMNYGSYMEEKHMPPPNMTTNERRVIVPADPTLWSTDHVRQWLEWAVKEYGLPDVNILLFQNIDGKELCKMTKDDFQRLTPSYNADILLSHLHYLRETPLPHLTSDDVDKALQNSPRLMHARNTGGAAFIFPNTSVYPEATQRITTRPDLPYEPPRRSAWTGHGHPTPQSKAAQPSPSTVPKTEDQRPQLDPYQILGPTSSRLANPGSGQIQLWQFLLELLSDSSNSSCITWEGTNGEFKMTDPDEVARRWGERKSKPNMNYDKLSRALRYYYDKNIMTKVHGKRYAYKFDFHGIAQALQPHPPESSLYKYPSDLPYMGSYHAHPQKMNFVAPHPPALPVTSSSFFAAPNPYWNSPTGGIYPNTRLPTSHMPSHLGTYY
Procedure, shortened: as §1

[5] = biological target: ELF1 (Homo sapiens, UniProt P32519 1-619); conditions: protein: recombinant; tags: N-terminal GST; dsDNA, one strand shown
ELF1, sequence (P32519 whole entry): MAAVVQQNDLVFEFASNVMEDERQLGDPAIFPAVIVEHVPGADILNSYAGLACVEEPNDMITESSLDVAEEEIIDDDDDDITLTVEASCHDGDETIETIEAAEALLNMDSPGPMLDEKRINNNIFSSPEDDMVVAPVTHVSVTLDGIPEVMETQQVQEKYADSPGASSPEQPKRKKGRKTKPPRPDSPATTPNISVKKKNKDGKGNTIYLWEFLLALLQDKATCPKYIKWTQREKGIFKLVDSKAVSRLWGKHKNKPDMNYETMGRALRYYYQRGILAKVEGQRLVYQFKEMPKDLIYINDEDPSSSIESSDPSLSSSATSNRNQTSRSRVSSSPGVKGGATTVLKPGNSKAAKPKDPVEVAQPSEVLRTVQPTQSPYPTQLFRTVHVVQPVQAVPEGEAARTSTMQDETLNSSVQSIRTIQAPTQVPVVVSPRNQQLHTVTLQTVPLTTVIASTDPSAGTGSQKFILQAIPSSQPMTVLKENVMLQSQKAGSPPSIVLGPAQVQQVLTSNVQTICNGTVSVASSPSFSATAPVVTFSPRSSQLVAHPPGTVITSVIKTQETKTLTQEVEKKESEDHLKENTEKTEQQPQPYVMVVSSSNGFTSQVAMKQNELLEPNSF
Procedure, shortened: as §1

[6] = biological target: T5, EHF (Homo sapiens, UniProt Q9NZC4 1-300); conditions: protein: recombinant; tags: N-terminal GST; dsDNA, one strand shown
T5 sequence: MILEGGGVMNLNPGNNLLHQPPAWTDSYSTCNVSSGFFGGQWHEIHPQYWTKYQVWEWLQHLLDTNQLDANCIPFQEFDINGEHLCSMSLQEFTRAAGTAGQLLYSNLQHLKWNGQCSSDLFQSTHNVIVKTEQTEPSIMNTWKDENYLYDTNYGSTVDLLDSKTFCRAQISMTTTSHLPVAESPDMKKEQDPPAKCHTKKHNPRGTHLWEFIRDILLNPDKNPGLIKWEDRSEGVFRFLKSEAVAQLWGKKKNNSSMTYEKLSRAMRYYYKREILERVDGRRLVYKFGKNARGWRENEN
Procedure, shortened: as §1

[7] = biological target: SPI1 (Homo sapiens, UniProt P17947 1-270); conditions: protein: recombinant; tags: N-terminal GST; dsDNA, one strand shown
Procedure, shortened: as §1

[8] = biological target: SPIB (Homo sapiens, UniProt Q01892 1-262); conditions: protein: recombinant; tags: N-terminal GST; dsDNA, one strand shown
SPIB, sequence (Q01892 whole entry): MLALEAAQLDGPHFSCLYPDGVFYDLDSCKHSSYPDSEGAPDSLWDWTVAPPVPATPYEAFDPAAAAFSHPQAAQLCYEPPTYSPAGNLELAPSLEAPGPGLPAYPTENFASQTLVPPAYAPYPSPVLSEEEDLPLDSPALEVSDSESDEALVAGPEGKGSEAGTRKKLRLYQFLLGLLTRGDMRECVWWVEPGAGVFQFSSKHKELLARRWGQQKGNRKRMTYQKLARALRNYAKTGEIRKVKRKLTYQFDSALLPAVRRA
Procedure, shortened: as §1

[9] = biological target: T6, FEV (Homo sapiens, UniProt Q99581 1-238); conditions: protein: recombinant; tags: N-terminal GST; dsDNA, one strand shown
T6 sequence: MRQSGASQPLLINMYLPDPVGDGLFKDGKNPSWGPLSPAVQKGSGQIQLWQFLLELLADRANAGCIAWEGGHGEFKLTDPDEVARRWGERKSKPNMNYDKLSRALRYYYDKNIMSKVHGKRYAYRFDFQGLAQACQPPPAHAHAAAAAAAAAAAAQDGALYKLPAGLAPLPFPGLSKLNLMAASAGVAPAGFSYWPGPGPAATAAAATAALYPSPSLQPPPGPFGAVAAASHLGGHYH
Procedure, shortened: as §1

[10] = biological target: ETV5 (Homo sapiens, UniProt P41161 1-510); conditions: protein: recombinant; tags: N-terminal GST; dsDNA, one strand shown
ETV5, sequence (P41161 whole entry): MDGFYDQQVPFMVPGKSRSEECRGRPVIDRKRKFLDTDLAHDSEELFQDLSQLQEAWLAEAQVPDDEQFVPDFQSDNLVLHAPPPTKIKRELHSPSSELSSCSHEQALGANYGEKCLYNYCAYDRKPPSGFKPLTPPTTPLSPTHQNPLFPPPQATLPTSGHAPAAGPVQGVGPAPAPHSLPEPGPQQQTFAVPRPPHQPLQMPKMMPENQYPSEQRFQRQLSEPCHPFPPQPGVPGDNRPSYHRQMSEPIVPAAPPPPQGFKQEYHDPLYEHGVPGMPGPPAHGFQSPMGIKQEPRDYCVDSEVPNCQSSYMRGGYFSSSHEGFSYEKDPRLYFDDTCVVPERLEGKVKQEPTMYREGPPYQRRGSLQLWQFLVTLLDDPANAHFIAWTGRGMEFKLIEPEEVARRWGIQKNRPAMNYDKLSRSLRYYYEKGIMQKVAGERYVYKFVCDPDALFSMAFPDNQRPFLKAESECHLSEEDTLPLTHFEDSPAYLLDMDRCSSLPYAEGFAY
Procedure, shortened: as §1

[11] = biological target: HSF1 (Homo sapiens, UniProt Q00613 1-529); conditions: protein: recombinant; tags: N-terminal GST; chain copies: 3; dsDNA, one strand shown
HSF1, sequence (Q00613 whole entry): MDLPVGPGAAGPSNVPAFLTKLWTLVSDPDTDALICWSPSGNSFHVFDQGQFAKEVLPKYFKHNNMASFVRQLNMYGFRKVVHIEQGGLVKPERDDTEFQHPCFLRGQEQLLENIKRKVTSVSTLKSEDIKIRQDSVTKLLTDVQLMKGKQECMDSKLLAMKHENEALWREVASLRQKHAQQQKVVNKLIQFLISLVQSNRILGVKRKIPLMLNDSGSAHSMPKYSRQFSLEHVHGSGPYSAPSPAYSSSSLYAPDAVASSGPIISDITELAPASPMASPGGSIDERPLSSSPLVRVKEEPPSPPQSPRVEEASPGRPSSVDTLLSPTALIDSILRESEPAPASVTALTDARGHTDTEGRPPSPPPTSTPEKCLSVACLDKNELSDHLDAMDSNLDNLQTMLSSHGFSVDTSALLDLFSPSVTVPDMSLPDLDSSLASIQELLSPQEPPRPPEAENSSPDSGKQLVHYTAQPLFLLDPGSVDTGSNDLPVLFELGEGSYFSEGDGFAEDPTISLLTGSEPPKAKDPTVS
Procedure, shortened: as §1

[12] = biological target: T7, SPIC (Homo sapiens, UniProt Q8N5J4 1-248); conditions: protein: recombinant; tags: N-terminal GST; dsDNA, one strand shown
T7 sequence: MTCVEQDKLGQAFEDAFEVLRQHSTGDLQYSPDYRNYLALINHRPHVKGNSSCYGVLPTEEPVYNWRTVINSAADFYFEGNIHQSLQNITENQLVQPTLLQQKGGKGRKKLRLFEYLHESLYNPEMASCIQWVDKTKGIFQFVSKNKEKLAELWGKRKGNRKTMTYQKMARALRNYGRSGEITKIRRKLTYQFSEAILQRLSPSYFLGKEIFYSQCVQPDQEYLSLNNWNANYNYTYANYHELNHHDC
Procedure, shortened: as §1

[13] = biological target: ELF4 (Homo sapiens, UniProt Q99607 1-663); conditions: protein: recombinant; tags: N-terminal GST; dsDNA, one strand shown
ELF4, sequence (Q99607 whole entry): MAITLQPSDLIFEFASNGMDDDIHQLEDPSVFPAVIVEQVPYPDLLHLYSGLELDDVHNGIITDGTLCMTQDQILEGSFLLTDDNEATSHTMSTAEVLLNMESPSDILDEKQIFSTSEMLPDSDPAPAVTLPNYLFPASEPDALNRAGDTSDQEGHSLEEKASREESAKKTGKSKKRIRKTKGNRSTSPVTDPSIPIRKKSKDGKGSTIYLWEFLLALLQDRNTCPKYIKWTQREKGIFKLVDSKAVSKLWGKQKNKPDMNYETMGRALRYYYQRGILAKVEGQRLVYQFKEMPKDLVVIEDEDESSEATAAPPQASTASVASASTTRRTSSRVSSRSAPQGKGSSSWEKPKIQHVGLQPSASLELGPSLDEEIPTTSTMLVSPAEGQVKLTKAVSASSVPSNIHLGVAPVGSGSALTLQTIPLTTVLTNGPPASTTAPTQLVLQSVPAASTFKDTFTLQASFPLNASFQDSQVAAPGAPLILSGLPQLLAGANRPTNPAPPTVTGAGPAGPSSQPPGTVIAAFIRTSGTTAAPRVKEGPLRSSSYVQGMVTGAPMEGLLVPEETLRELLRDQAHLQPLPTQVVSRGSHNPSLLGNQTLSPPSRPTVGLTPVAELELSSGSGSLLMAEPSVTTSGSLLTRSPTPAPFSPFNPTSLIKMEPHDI
Procedure, shortened: as §1

[14] = biological target: T8, ELK4 (Homo sapiens, UniProt P28324-2 1-405); conditions: protein: recombinant; tags: N-terminal GST; dsDNA, one strand shown
T8 sequence: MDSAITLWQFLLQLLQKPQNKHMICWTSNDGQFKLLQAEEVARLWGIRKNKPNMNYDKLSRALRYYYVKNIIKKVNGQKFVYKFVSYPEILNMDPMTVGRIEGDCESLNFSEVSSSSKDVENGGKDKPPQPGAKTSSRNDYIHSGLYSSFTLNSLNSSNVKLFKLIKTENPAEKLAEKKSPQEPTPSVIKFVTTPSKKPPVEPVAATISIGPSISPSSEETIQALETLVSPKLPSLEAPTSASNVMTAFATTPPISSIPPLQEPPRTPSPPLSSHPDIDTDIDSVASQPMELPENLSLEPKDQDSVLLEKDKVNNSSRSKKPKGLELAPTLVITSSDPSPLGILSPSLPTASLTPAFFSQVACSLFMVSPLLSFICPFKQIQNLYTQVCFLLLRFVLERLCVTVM
Procedure, shortened: as §1

[15] = biological target: T9, ETV2 (Homo sapiens, UniProt O00321 1-342); conditions: protein: recombinant; tags: N-terminal GST; dsDNA, one strand shown
T9 sequence: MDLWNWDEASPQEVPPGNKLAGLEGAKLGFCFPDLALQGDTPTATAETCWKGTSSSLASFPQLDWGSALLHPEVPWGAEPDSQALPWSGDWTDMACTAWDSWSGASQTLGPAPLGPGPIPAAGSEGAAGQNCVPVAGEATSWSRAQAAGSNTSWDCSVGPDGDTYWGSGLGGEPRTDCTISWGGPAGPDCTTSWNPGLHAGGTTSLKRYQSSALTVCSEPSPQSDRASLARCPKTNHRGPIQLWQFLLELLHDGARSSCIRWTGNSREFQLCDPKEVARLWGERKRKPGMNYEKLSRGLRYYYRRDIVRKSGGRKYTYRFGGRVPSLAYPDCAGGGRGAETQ
Procedure, shortened: as §1

[16] = biological target: T10, ELF3 (Homo sapiens, UniProt P78545 1-371); conditions: protein: recombinant; tags: N-terminal GST; dsDNA, one strand shown
T10 sequence: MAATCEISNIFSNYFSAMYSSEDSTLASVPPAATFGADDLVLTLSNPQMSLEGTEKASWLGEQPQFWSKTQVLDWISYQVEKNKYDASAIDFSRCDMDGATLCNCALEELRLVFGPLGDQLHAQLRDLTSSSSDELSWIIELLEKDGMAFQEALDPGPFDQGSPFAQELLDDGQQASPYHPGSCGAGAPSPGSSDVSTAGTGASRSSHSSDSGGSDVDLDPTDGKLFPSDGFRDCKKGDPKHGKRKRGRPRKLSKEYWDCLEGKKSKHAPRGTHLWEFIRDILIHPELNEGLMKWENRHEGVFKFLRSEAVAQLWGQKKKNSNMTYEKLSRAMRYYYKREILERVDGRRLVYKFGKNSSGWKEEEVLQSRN
Procedure, shortened: as §1

[17] = biological target: ETV1 (Homo sapiens, UniProt P50549 1-477); conditions: protein: recombinant; tags: N-terminal GST; dsDNA, one strand shown
ETV1, sequence (P50549 whole entry): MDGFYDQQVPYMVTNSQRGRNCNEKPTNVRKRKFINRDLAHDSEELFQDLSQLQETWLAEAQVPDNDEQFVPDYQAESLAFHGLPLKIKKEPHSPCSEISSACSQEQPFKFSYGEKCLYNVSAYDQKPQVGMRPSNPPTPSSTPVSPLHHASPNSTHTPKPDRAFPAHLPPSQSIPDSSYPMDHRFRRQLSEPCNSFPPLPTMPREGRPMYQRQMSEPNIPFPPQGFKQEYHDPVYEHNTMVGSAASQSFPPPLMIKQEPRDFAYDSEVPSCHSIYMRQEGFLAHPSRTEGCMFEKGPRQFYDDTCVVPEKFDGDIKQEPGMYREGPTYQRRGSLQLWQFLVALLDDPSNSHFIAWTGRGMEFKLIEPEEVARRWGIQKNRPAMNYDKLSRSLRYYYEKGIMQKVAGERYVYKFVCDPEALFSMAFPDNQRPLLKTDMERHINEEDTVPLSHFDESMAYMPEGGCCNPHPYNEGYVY
Procedure, shortened: as §1

Sequence: GCTCGT
- binding signal [1]: 1.19 fold enrichment (6-mer frequency, TF over GST control)
- binding signal [2]: 1.16 fold enrichment (6-mer frequency, TF over GST control)
- binding signal [3]: 1.26 fold enrichment (6-mer frequency, TF over GST control)
- binding signal [4]: 1.12 fold enrichment (6-mer frequency, TF over GST control)
- binding signal [5]: 1.15 fold enrichment (6-mer frequency, TF over GST control)
- binding signal [6]: 1.14 fold enrichment (6-mer frequency, TF over GST control)
- binding signal [7]: 1.12 fold enrichment (6-mer frequency, TF over GST control)
- binding signal [8]: 1.16 fold enrichment (6-mer frequency, TF over GST control)
- binding signal [9]: 1.06 fold enrichment (6-mer frequency, TF over GST control)
- binding signal [10]: 1.17 fold enrichment (6-mer frequency, TF over GST control)
- binding signal [11]: 1.07 fold enrichment (6-mer frequency, TF over GST control)
- binding signal [12]: 1.14 fold enrichment (6-mer frequency, TF over GST control)
- binding signal [13]: 1.24 fold enrichment (6-mer frequency, TF over GST control)
- binding signal [14]: 1.11 fold enrichment (6-mer frequency, TF over GST control)
- binding signal [15]: 1.29 fold enrichment (6-mer frequency, TF over GST control)
- binding signal [16]: 1.16 fold enrichment (6-mer frequency, TF over GST control)
- binding signal [17]: 1.15 fold enrichment (6-mer frequency, TF over GST control)
